Source: PubChem BioAssay AID504467 (National Center for Advancing Translational Sciences (NCATS), 2011)
In all, about 330,000 compounds went through this assay and about 7,700 (2.3%) were called active. Another 26% or so got no clear call; they are omitted. The sample as a whole holds a higher share of actives than the screen did. A number with no mark means an inactive call. The call rests on the fitted dose curve; in most records, active means well fitted inhibition curve with a large enough effect; inconclusive means small, poorly fitted or top-dose-only effect, or effect the other way; inactive means flat fitted curve, though single readings scatter.

Assay: qHTS screen for small molecules that inhibit ELG1-dependent DNA repair in human embryonic kidney (HEK293T) cells expressing luciferase-tagged ELG1; further: nearly all actives have a fitted effect of over 55% in size
Conditions: HEK293T ELG1-luciferase reporter, luminescence, 16 h, DNA damage induced by 5-fluorouridine; series mostly up to 46.1 µM; activity change, negative = inhibition: at the top concentration
Source text: NIH Molecular Libraries Probe Production Network [MLPCN] NIH Chemical Genomics Center [NCGC] MLPCN Grant: 1 R03 MH092164-01 Assay Provider: Kyungjae Myung, NHGRI, NIH Keywords: MLPCN, qHTS, NCGC, genotoxicity, cancer Assay Overview: Cancer cells divide rapidly compared to normal cells in the body. During cell division, cancer cells need to duplicate their genome by DNA replication. The failure of genome duplication leads to cancer cells' death. Therefore, inhibitors of DNA replication could specifically kill cancer cells. Based on this concept, many chemotherapeutic agents were developed and have been used to treat cancer patients. However, there are a limited number of agents available in the clinical setting, and some of those that do exist have low efficacy and severe side effects. Therefore, if we can find the compounds that effectively block DNA replication either by directly damaging DNA or by inhibiting other cellular mechanisms, the options for cancer treatment will be broadened. With this in mind, we developed a quantitative high-throughput ELG1-luciferase reporter gene assay. Small molecules that specifically block ELG1 function in response to DNA damage can be identified by monitoring the suppression of luciferase activity. Since ELG1 defines a pathway for repairing DNA damage, agents blocking ELG1 function can be used to sensitize cancer cells to chemotherapeutic agents whose mechanism of action involves the induction of DNA damage.
Assay Protocol Summary: For genotoxicity screening, 2,000 cells in 4 uL/well were dispensed into white, solid-bottom 1536-well plates using a solenoid-based dispenser. Following transfer of 1 uL 5-Fluorouridine and 23 nL compound or DMSO vehicle by a pin tool, the plates were incubated 16 hr at 37 °C and 5% CO2. 5 ul ONE-Glo (Promega) was then added to each plate and following a 30 min incubation at room temperature, luciferase activity was quantified on a ViewLux CCD-based plate reader.
On the % scale 0 is the no-effect control and ±100 the full control effect; potency means the concentration at half of the fitted maximal effect.

SMILES	activity change, negative = inhibition [%]	Potency
Cc1ccc(NC(=O)COc2coc(CN3CCc4ccccc4C3)cc2=O)cc1Cl	4.56	–
CC(=O)Nc1ccc(S(=O)(=O)NC(C)C(=O)OCCOc2ccc(F)cc2)cc1 (centres undefined)	7.42	–
O=C(CN1CCN(c2cccc(Cl)c2)CC1)Nc1ccc(S(=O)(=O)N2CCOCC2)cc1	–	18.3 µM (active)
CCn1cc(C(=O)N/N=C(/C)c2ccc(F)cc2)c(=O)c2cc(F)c(N3CCCC3)cc21	-10.6	–
COc1ccc(C)cc1NC(=O)CN(C)S(=O)(=O)c1ccc2c(c1)n(C)c(=O)c(=O)n2C	7.65	–
COc1ccc(-c2ccc(Nc3ccc(S(=O)(=O)N4CCCC4)cc3)nn2)cc1OC	–	23.1 µM (active)
Cc1cccc(OCC(=O)NC(=S)Nc2ccccc2N2CCOCC2)c1	-5.56	–
COc1ccccc1N(C)C(=O)c1cc(S(=O)(=O)N2CCc3ccccc32)cn1C	-3.18	–
COc1ccc(CC(NC(C)=O)C(=O)NC2CCN(C(=O)c3ccc(OC)c(OC)c3)CC2)cc1OC (centres undefined)	2.36	–
CSc1nc(-c2ccccc2)nc(C(Cl)Cl)n1	–	20.6 µM (active)
CC(CC(=O)Nc1cc(C(F)(F)F)ccc1Cl)c1ccccc1 (centres undefined)	-11.4	–
Cc1cc(C)n(-c2nc(C(F)(F)F)nc3ccccc23)n1	-2.14	–
Cc1cc(C)cc(NC(=O)C(c2ccccc2)N2CCN(CC(=O)N3CCCC3)CC2)c1 (centres undefined)	0.225	–
O=C(Nc1ccc(F)cc1)N1CCCC(c2nc3c(nnn3Cc3ccccc3Cl)c(=O)[nH]2)C1 (centres undefined)	-26.2	–
CCCCNc1nc2c(c(=O)[nH]c(=O)n2C)n1CCOc1ccccc1	-13.5	–
Cc1cccc(/C=N/NC(=O)CNc2cccc3ccccc23)n1	22.4	–
Cn1c(-c2sc3cc(C(F)(F)F)cnc3c2-c2ccccc2)n[nH]c1=S	-13.7	–
Fc1ccc2[nH]c3c(N4CCN(Cc5ccc6c(c5)OCO6)CC4)ncnc3c2c1	–	13 µM (active)
Cc1ccc(Br)c(NS(=O)(=O)c2cccc(C(=O)N3CCNC(=O)C3)c2)c1	11.5	–
CC(=O)N1CCN(c2ccccc2NC(=S)NC(=O)c2cc3ccccc3o2)CC1	-7.26	–
COc1ccc(C=C(C#N)C#N)c(CSc2ccccn2)c1	-6.6	–
CCn1c2ccc(F)cc2c2nnc(SCCN3CCOCC3)nc21	-3.22	–
Cc1cccn2c(CNCC(C)Oc3cccnc3)c(C(=O)N3CCOCC3)nc12 (centres undefined)	17.3	–
CCCCNc1nc2c(c(=O)n(C)c(=O)n2C)n1Cc1cccc(OC)c1	–	5.17 µM (active)

SMILES	activity change, negative = inhibition [%]	Potency
O=C(NCCS(=O)(=O)N1CCN(c2ccccc2F)CC1)c1ccc(Br)o1	-0.534	–
Cc1cc2oc(=O)cc(CN(C)Cc3ccc(OC(F)F)cc3)c2cc1Cl	-14.2	–
O=C1NCC(=O)N(Cc2ccccc2)/C1=C/c1ccccc1	7.15	–
CC(C)(C)OC(=O)Nc1ccc([C@@H](NC(=O)OC(C)(C)C)C(=O)OC(C)(C)C)cc1	6.05	–
CCCN(CCC)CCNC(=O)c1cc2c(C)nc3ccccc3c2o1	-18.2	–
COC(=O)[C@]1(C)N[C@H](CN(C)C(=O)c2ccc(C(C)(C)C)cc2)[C@@H]2C(=O)N(C)C(=O)[C@@H]21	9.59	–
CCOc1ccccc1NC(=O)CCS(=O)(=O)c1cccc2nsnc12	-1.26	–
COC(=O)c1ccc(CSc2ccc(S(=O)(=O)N3CCCCC3)cn2)cc1	14.1	–
CCOc1ncccc1C(=O)OCC(=O)c1c[nH]c2ccccc12	8.6	–
CCn1c(=O)c(=O)n(CC)c2cc(S(=O)(=O)N3CCc4ccccc43)ccc21	3.09	–
COc1ccc(NC(=O)c2sc(N3CCOCC3)nc2-c2ccccc2)c(OC)c1	–	13 µM (active)
Cc1ccc(NC(=O)c2cccc(S(=O)(=O)N3CCCc4ccccc43)c2)nc1	–	18.3 µM (active)
CN(C)C(CNC(=O)c1cccc(S(=O)(=O)Nc2ccc(Br)cc2)c1)c1ccco1 (centres undefined)	-0.472	–
CCNC(=O)NC(=O)C(C)OC(=O)c1cc(S(=O)(=O)N2CCCCCC2)ccc1OC (centres undefined)	–	23.1 µM (active)
COc1cccc(CNC(=O)C2CCCN(c3ncnc4c3nc3n4CCCCC3)C2)c1 (centres undefined)	–	18.3 µM (active)
O=C(Nc1ccc(S(=O)(=O)NCC2CCCO2)cc1)c1ccc(F)cc1 (centres undefined)	-17.1	–
CC(C)n1cnc2c(NCc3ccccc3)cc(N[C@@H](CO)Cc3ccccc3)cc21	–	16.4 µM (active)
O=C(Nc1cc(C(F)(F)F)ccc1Cl)c1cc(C2CC2)on1	2.26	–
O=C(CN1C(=O)NC2(CCCCCCC2)C1=O)NCc1ccc(F)cc1	-2.29	–
O=C(CSc1ccccn1)N1CCN(S(=O)(=O)c2ccc(Cl)cc2)CC1	2.63	–
COc1ccc(-c2nnc(NC(=O)CS(=O)(=O)c3ccc(Cl)cc3)o2)c(OC)c1	1.46	–
O=C(CN1CCCCC1)N1c2ccccc2Sc2ccc(C(F)(F)F)cc21	-0.87	–
CCN(CC(=O)NC(C)C)C(=O)c1cc(S(=O)(=O)N2CCCCC2)ccc1N1CCCCC1	0.278	–
CC(OC(=O)c1ccc([N+](=O)[O-])cc1)C(=O)NCC1CCCCC1 (centres undefined)	-18.6	–

SMILES	activity change, negative = inhibition [%]	Potency
O=C1/C(=C\c2cccnc2)CN(Cc2ccccc2)C/C1=C\c1cccnc1	–	3.66 µM (active)
CCn1nc(C)c(CNC(=O)C2CCC(=O)N(Cc3cccc(F)c3)C2)c1C (centres undefined)	-6.48	–
COc1ccc(S(=O)(=O)NCC(=O)NC2CC2)cc1OC	3.84	–
CN(CC(=O)NCCc1ccc(S(N)(=O)=O)cc1)CC(=O)Nc1ccc(F)c(F)c1F	6.42	–
CC1CCCCN1S(=O)(=O)CCNC(=O)c1ccccc1 (centres undefined)	10.3	–
COc1cccc(OCC(O)CN2CCN(CCO)CC2)c1 (centres undefined)	14.2	–
C=CCn1c(SCC(=O)NCc2ccccc2)nnc1-c1cc(Br)ccc1O	–	13 µM (active)
CCOC(=O)c1sc(NC(=O)CSc2nc3c(c(=O)n2-c2ccccc2)SCC3)c(C(=O)OCC)c1C	-7.99	–
O=C(c1cc2cc(F)ccc2[nH]1)N1CCN(c2ccc(F)cc2)CC1	-2.05	–
Cc1ccc(OCC(O)CN2CCN(CC(O)COc3ccc(C)cc3Cl)CC2)c(Cl)c1 (centres undefined)	-1.07	–
CCN([C@H](CO)C(C)C)S(=O)(=O)c1ccccc1Br	5.25	–
CC(C)C(=O)Nc1cccc(NC(=S)NC(=O)C(c2ccccc2)c2ccccc2)c1	–	16.4 µM (active)
Cc1ccc(NS(=O)(=O)c2ccc(F)cc2)nc1	-1.5	–
COc1cccc(CN(C)CC(O)COC(c2ccccc2)c2ccccc2C)c1 (centres undefined)	-14	–
Cc1noc(/C=C/c2ccco2)c1S(=O)(=O)N1CCC(C(=O)Nc2ccc(Cl)cn2)CC1	–	5.8 µM (active)
O=C(Nc1ccccc1N1CCOCC1)c1ccc(OCc2cscn2)cc1	-20.9	–
Cc1ccc(C(=O)NCC(=O)O)cc1S(=O)(=O)N1CCCCC1	12.5	–
O=C(Nc1cccc(Cl)c1N1CCOCC1)c1cccnc1	-3.8	–
COc1ccc2oc(C(=O)N(CC(C)C)C3CCS(=O)(=O)C3)c(C)c2c1 (centres undefined)	2.82	–
COc1ccc(Cl)cc1NC(=O)COC(=O)c1ccc(Br)o1	22.8	–
NC(=O)c1cc(-c2cccnc2)nc2ccc(Br)cc12	-0.487	–
CCOc1ccc(CCNC(=O)COC(=O)c2c(OC)cccc2OC)cc1OCC	-5.36	–
CCCCC(=O)NNC(=S)NC(=O)C(c1ccccc1)c1ccccc1	-4.87	–
COc1cc(C2CC(=O)Oc3cc(OC)c(OC)c(OC)c32)cc(OC)c1OC (centres undefined)	17.8	–

SMILES	activity change, negative = inhibition [%]	Potency
CCCC(=O)N1CCN(c2nnc(-c3ccc(C)cc3)c3ccccc23)CC1	19.1	–
Cc1nc(-c2ccc(F)cc2)c(CC(=O)Nc2cccc(S(=O)(=O)N3CCOCC3)c2)s1	-9.34	–
COc1ccc(-n2c(=O)[nH]c3cc(C(=O)NCCc4ccc(OC)c(OC)c4)ccc3c2=O)c(OC)c1	-14.1	–
COc1ccc(-c2oc(/N=C/N3CCCC3)c(C#N)c2-c2ccc(OC)cc2)cc1	-13.4	–
N#C/C(=C(/O)Cc1cccc2ccccc12)c1nc2ccccc2s1	–	20.6 µM (active)
O=C1CCC/C=C/C[C@@H](CC(=O)N(CCO)Cc2ccccc2)C(=O)NC[C@H](c2ccccc2)O1	17	–
COc1cc(CN2CCCC(C(=O)c3ccc(SC)cc3)C2)cc(Cl)c1O (centres undefined)	-21	–
COCCn1cnnc1SCC(=O)Nc1cccc(S(=O)(=O)N2CCCCC2)c1	4.22	–
Cc1cc(Br)ccc1NC(=O)c1cnc(N2CCN(c3ccccn3)CC2)c2ccccc12	–	11.6 µM (active)
N#Cc1cccc(NC(=O)C2CCCN(C(=O)c3ccc(Cl)cc3)C2)c1 (centres undefined)	-29.3	–
CCc1ccc2nc(N(CCCN(C)C)C(=O)c3ccc4c(c3)OCCO4)sc2c1	9.22	–
CCOc1ccc(NS(=O)(=O)c2ccc(Cl)c(C(=O)N(C)Cc3cccnc3)c2)cc1	-12.3	–
COc1ccc(-c2oc3ncnc(NCCCO)c3c2-c2ccc(OC)cc2)cc1	–	18.3 µM (active)
CCN1C(=O)[C@@H]2[C@@H](c3ccc(-c4ccc(OC)cc4)c(OC)c3)N3CCC[C@@]3(C(=O)OC)[C@@H]2C1=O	9.25	–
COc1cc(/C=C2\SC(=O)NC2=O)ccc1OCc1ccc(Cl)nc1	13.8	–
CCN(CC)S(=O)(=O)c1ccc(N2CCOCC2)c(NC(=O)C(C)Oc2ccc(F)cc2)c1 (centres undefined)	–	8.2 µM (active)
Cc1ccc(C)c(N2CCN(C(=O)CCc3nc4ccccc4[nH]3)CC2)c1	-4.67	–
Cc1ccc(C)c(OCC(=O)N2CCN(C(=O)c3ccco3)CC2)c1	0.168	–
Cc1cccc(-c2nc3ccccc3c(=O)n2NC(=O)Cc2ccc(Cl)cc2)c1	16.5	–
O=C(NCCc1ccccn1)c1cc(-c2ccc(Cl)cc2)nc2ccccc12	–	23.1 µM (active)
O=C1C=C(c2cccc(Cl)c2)C[C@@H](c2ccc(F)cc2)C1	3.63	–
Cc1nc(Cl)c2oc3ccccc3c2n1	2.76	–
